Bioassay records from PubChem BioAssay.
An excerpt weighted towards active compounds, which were near 3.7% of everything screened.
Mtb UGM inh = M. tuberculosis UGM enzyme inhibitors, primary screen, biochemical, fluorescence polarization, single point. purified UGM, fluorescence polarization probe displacement. inhibition, % at 10 µM. 320,000 compounds, 0.06% hits. UDP-galactopyranose mutase (Mycobacterium tuberculosis (strain ATCC 25618 / H37Rv)), …; in the data active = inhibition above about 10%, passing the limit was not always enough; inconclusive = no clear call, values can overlap the other calls
GDH-TPI counter = GDH-TPI coupling enzyme inhibitors, primary screen, artefact control for M. tuberculosis FBA inhibitor project, biochemical, absorbance, full deck | inhibition, % at 4.8 µM | AID 588335, 2011 | 360,000 compounds, 1.2% hits | GDH-TPI coupled enzyme counterscreen, NADH absorbance; in the data active = inhibition above about 30%;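 note: 0% = DMSO wells and 100% = wells lacking the enzyme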
Mtb FBA inh = Mtb FBA enzyme inhibitors, primary screen, biochemical, fluorescence, strain H37Rv; purified M. tuberculosis FBA, fluorescence read-out; inhibition, % at 1 µM; 360,000 compounds, 2.3% hits; AID 588726, 2011; in the data active = inhibition above about 27%;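 note: 0% = vehicle and 100% = reference inhibitor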
Mtb betalactam = beta-lactam sensitization of Mtb H37Rv, H37Rv. inhibition, % at 25 µM. AID 434955, 2010. 330,000 compounds, 0.27% hits. M. tuberculosis H37Rv growth with meropenem, percent inhibition; call rule not given here;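 note: growth measured after seven days incubation then overnight dye step; 0% = bacteria only wells and 100% = bacteria with antibiotic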
FadD28 FP inh = inhibitors of FadD28 bisubstrate probe binding, primary screen, biochemical, fluorescence polarization, single point; Mycobacterium tuberculosis FadD28 fatty-acid-AMP ligase; inhibition, % at 12.5 µM; 360,000 compounds, 0.22% hits; AID 588549, 2011; in the data active = inhibition above about 8.5%, passing the limit was not always enough; inconclusive = no clear call, values can overlap the other calls
Rv3671c protease = Rv3671c serine protease inhibitors, primary screen, biochemical, fluorescence polarization, M. tuberculosis H37Rv | inhibition, % at 5.96 µM | AID 2606, 2010 | P9WHR9 | 320,000 compounds, 0.048% hits; in the data active = inhibition above about 38%;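 note: extracellular domain of Rv3671c used as enzyme; 0% = enzyme with DMSO and 100% = no enzyme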
Target sequence (P9WHR9 whole entry, looked up, the tested form may be a part): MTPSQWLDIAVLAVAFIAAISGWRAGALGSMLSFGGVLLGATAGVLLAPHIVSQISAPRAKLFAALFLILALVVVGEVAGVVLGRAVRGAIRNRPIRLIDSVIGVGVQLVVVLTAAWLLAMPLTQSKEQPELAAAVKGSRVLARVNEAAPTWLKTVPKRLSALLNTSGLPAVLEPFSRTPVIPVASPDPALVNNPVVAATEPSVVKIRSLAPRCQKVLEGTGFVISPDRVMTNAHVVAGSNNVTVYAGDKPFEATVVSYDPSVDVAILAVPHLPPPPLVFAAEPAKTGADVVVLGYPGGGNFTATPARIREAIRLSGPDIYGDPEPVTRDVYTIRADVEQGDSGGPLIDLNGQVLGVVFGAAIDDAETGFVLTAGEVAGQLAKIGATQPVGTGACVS
An asterisk follows results filed as active; ? = inconclusive; · = no result given; + = active, no number.

SMILES | Mtb UGM inh | GDH-TPI counter | Mtb FBA inh | Mtb betalactam | FadD28 FP inh | Rv3671c protease
Oc1c(Br)cc(C2N=C(c3ccccc3)NO2)cc1Br (configuration not stated) | 1.0 | 31.7* | 7.7 | -7.8 | 1.0 | 4.0
Nc1nonc1-c1nc2ccccc2n1CC(=O)N/N=C/c1ccc(-c2ccccc2C(=O)O)o1 | -0.2 | 42.0* | 2.0 | -2.0 | -5.2 | -9.8
COc1ccc(/C=[N+](\[O-])C2N(c3ccccc3)C(=S)SC2(C)C)cc1OC (configuration not stated) | 0.6 | 32.4* | -1.5 | -3.2 | -1.0 | -3.5
CN(Cc1ccccc1F)Cc1cc(=O)oc2cc(O)c(Cl)cc12 | -0.8 | 6.7 | + | -9.1 | -3.1 | -1.4
NS(=O)(=O)c1ccc(NC(=O)COC(=O)/C(=C/c2cccs2)c2cccs2)cc1 | -2.1 | 42.0* | -2.8 | 2.8 | -0.8 | -60.1
COc1ccc(-c2nc3c(=O)n(C)c(=O)[nH]c3n2CCc2ccccc2)cc1 | -0.9 | 8.3 | 184.2* | -4.0 | -2.7 | 3.7
Cc1cc(Cl)ccc1C(O)c1ncc(-c2cccc(C(F)(F)F)c2)[nH]1 (configuration not stated) | · | -0.4 | 3.6 | · | -2.1 | ·
OC(c1ccccc1)(c1nc(-c2ccc(F)c(Cl)c2)cs1)C(F)(F)F (configuration not stated) | · | 6.2 | -3.8 | · | -18.2 | ·
O=C(O)Cn1c2ccccc2c2nc3ccccc3nc21 | · | 31.6* | -2.2 | · | -3.0 | ·
CCc1nc2ccc(C(=O)N3CCCC(C(N)=O)C3)cn2c1N(C=O)CC (configuration not stated) | · | 5.6 | -1.8 | · | -0.8 | ·
COc1cccc(/C=N/NC(=O)c2ccc(=O)[nH]n2)c1O | 0.0 | 31.2* | 3.1 | 1.1 | -0.4 | -6.2
O=C(O)c1ccc(N/N=C2/CCCc3ccccc32)cc1 | -0.5 | 79.2* | 1.8 | 14.4 | 3.1 | -5.8
Cc1ccc(N/C=C2\C(=O)N(c3ccc(F)cc3F)C(c3cccnc3)S2(=O)=O)cc1 (configuration not stated) | 2.8 | 66.0* | 3.3 | -5.8 | -1.5 | -7.8
CNc1cncc(-c2ccc(C)cc2)n1 | · | 14.6 | 197.3* | · | 3.1 | ·
O=C(c1nc2nc(-c3ccccc3)cc(C(F)(F)F)n2n1)N1CCCCC1 | 5.0 | -5.5 | 8.2 | 0.7 | 1.1 | 2.6
Cc1ccc2nc(SCC(=O)c3ccc(O)cc3O)[nH]c2c1 | 0.8 | 50.6* | 6.9 | -5.9 | -2.1 | -23.8
Cc1c(C)c2ccc(OCc3ccc(C(=O)O)o3)c(C)c2oc1=O | 3.1 | 26.0 | 130.8* | 1.1 | -7.3 | 3.7
COc1ccc(-c2csc(C(O)c3ccc(F)cc3)n2)cn1 (configuration not stated) | · | 0.9 | 1.9 | · | -1.4 | ·
Cn1cccc1/C=N/NC(=O)C(O)c1ccccc1 (configuration not stated) | 1.3 | 30.6* | -2.9 | -3.0 | 1.5 | 1.1
CCOC(=O)C(=CNc1ccc(C(F)(F)F)cc1Cl)C(=O)OCC | 1.1 | 36.0* | 1.0 | ? | 1.5 | 13.0
CC1=C(C(=O)N2CCCCCC2)CC(CC(=O)NCCN2CCOCC2)C(=O)N1Cc1ccccc1 (configuration not stated) | · | · | 3.6 | · | -1.4 | ·
CC1=C(C(=O)N(C)C)CC(CC(=O)NCCCCc2ccccc2)C(=O)N1Cc1ccccc1 (configuration not stated) | · | 16.6 | -1.5 | · | -1.7 | ·
CCN(C(=O)COC(=O)/C=C/c1ccc(C)o1)c1c(N)n(Cc2ccccc2)c(=O)[nH]c1=O | · | 21.5 | 0.6 | · | -1.9 | ·
Cn1cc(Br)c(C(=O)N/N=C/c2cc3ccccc3nc2Cl)n1 | -0.3 | 31.5* | 4.3 | 3.2 | -0.8 | ·
CC1CCC(=NO)C(=NO)C1 (configuration not stated) | · | 0.4 | -2.1 | · | -2.8 | ·
SMILES | Mtb UGM inh | GDH-TPI counter | Mtb FBA inh | Mtb betalactam | FadD28 FP inh | Rv3671c protease
Cc1cc(C(=O)N/N=C/c2ccccc2Br)no1 | -2.4 | 9.8 | -0.2 | 1.5 | -1.4 | -6.4
COc1ccc(Cl)cc1C(=O)NN=C1CCCC1 | 0.9 | 15.7 | -0.7 | -5.8 | -3.1 | 0.7
Cc1cccc(C(=O)c2ccccc2C(=O)O)c1O | 0.7 | 10.8 | -1.9 | -1.1 | 0.8 | 8.4
Cc1ccc(O)c(-c2cc(-c3ccccc3F)[nH]n2)c1 | -0.3 | -11.9 | 0.4 | 75.6 | -11.7 | -0.5
O=C(Nc1cccc(C(F)(F)F)c1)C1Cc2c(-c3ccccc3Oc3ccccc3)ccnc2O1 (configuration not stated) | · | 7.3 | -0.2 | · | -1.4 | ·
O=C(COc1ccc2c(c1)OCO2)Nc1nncs1 | 1.3 | -3.0 | 5.8 | 2.0 | 0.0 | -12.7
Cc1cc(C)c2c(n1)nn1c(N3CCN(Cc4ccccc4)CC3)cc(C)nc21 | · | 20.4 | 113.6* | · | -2.7 | ·
O=C(Nc1nc2cc3c(cc2s1)OCCO3)c1cccc(N2C(=O)CCC2=O)c1 | 1.9 | 31.2* | 4.2 | -5.0 | -1.2 | -2.5
O=C1C2CCCCN2C(=O)N1CCCCN1CCN(c2cccc(C(F)(F)F)c2)CC1 (configuration not stated) | · | 0.5 | -0.2 | · | -0.9 | ·
CC(=O)c1ccc(N2CCN(C(=O)c3ccc(Cl)c(NC4=NC5CS(=O)(=O)CC5S4)c3)CC2)cc1 (configuration not stated) | 1.0 | 42.1* | 1.1 | -3.5 | -1.4 | -2.5
CN(CC(=O)Nc1ccc(Cl)c(Cl)c1)CC(=O)N1CCCCCC1 | · | 4.6 | -1.3 | · | -1.6 | ·
CN(C(=O)c1ccc(S(=O)(=O)N2CCCCC2)cc1)C1CCS(=O)(=O)C1 (configuration not stated) | -1.0 | 2.5 | -1.0 | 4.8 | -2.1 | 3.6
O=C(COc1ccccc1)NCc1ccccc1 | -0.2 | -6.7 | 1.9 | 9.7 | · | -7.0
CCOC(=O)c1sc(NC(=O)c2ccc(C)s2)cc1C | 0.9 | 43.0* | 5.7 | 30.8 | -7.0 | -9.9
O=[N+]([O-])c1cc(/C=N\Nc2nc(-c3ccccc3)cs2)ccc1O | -2.8 | 33.8* | -3.3 | 36.1 | 3.1 | 5.4
N/C(=N\NC(=O)c1cccs1)c1cc2ccccc2oc1=O | 0.3 | 42.0* | 2.9 | 11.8 | -1.0 | 1.9
CC1(c2nc3ccccc3[nH]2)CCC(=O)N1Cc1cccs1 (configuration not stated) | · | · | -2.7 | · | -3.0 | ·
CC(=O)Nc1ccc2c(COC(=O)[C@@H](NS(=O)(=O)c3ccc(C)cc3)C(C)C)cc(=O)oc2c1 | 0.8 | 22.8 | + | -5.6 | -3.8 | -6.1
COP(=O)(OC)c1nc(-c2cccc3ccccc23)oc1NCc1ccccc1 | -0.4 | 15.7 | 191.9* | 9.7 | -2.6 | -9.9
CC1CC(C)CN(CCCNC(=O)c2cc3c(s2)-c2ccccc2OC3)C1 (configuration not stated) | 1.9 | 14.5 | + | 35.6 | -14.7 | -4.3
CC(=O)Oc1ccc(Cl)cc1/C=C/c1ccc2ccccc2n1 | 0.6 | 17.9 | 8.0 | 6.4 | 0.1 | -14.6
O=C(CN1CCCC1)Nc1ccc(Br)cc1[N+](=O)[O-] | -0.6 | 1.5 | -0.2 | 5.2 | -2.7 | -2.8
Nc1c(S(=O)(=O)c2ccccc2)c2nc3ccccc3nc2n1Cc1ccco1 | 0.8 | 45.7* | 101.4* | 5.0 | -8.4 | -16.4
CCCc1nc2c3ccccc3ccn2c1CC(C)(C)C | · | · | 7.0 | · | -5.6 | ·
CCN(CC)c1ccc(/C=N/NC(=O)c2ccco2)c(O)c1 | 1.3 | 41.3* | 4.4 | 11.3 | -0.7 | 12.9
